# Assay outcomes deposited in PubChem BioAssay by several laboratories.
# Bfl-1 A1 inh: inhibitors of the anti-apoptotic protein A1, read as caspase activation | MEF A1-2A-BIM cells, Caspase-Glo 3/7 luminescence, 3 h; percent of clofoctol response, vehicle zero | caspase activation, % (no concentration beside the values) | 330,000 compounds, 0.066% hits;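 active means over half of replicate activation scores above 10%, or exactly half above 10 with the replicate mean above 10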
# MOR-DOR inv ag: mu-delta opioid heterodimer inverse agonism; P35372+P41143; cell-based MOR-DOR heterodimer luminescence; inhibition, % at 9.3 µM; 340,000 compounds, 0.21% hits; AID 504357; in the data active means inhibition above about 22%, passing the limit was not always enough;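 further: 0% = cells with DMSO and 100% = wells without cells with DMSO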
# HTR5A ag ctr: counter-screen for OPRM1-OPRD1 agonists: human HTR5A agonism. P47898. AID 504692. HTR5A agonist assay, luminescence, cell-based. activation, % at 9.3 µM. 340,000 compounds, 0.61% hits; in the data active means activation mostly above about 9.5%, no sharp cut-off; inactive means mostly below about 7.6%;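 further: 0% = cells with vehicle only and 100% = reference agonist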
# Target sequence (P47898 whole entry, looked up): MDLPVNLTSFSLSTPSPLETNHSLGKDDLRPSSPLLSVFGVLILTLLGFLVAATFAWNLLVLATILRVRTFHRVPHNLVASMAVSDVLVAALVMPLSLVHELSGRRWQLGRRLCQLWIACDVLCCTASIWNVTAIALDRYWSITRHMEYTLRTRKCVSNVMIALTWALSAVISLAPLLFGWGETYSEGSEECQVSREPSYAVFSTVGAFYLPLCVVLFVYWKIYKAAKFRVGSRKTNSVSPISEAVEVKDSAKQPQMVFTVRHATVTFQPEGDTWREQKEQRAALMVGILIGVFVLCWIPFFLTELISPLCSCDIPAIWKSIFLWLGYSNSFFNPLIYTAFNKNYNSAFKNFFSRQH
# HTR5A inv ctr: counter-screen for OPRM1-OPRD1 inverse agonists: human HTR5A inverse agonism. P47898. HTR5A cell line, luminescence. inhibition, % at 9.3 µM. 340,000 compounds, 0.083% hits. AID 504634; in the data active means inhibition mostly above about 23%, no sharp cut-off; inactive means mostly below about 18%;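 further: 0% = cells with DMSO and 100% = no-cell wells with DMSO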
# MOR-DOR ag: OPRM1-OPRD1 heterodimerization agonism | P35372+P41143 | cells, luminescence | activation, % at 9.3 µM | 340,000 compounds, 0.3% hits | AID 504326; in the data active means activation above about 18%;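 further: 0% = vehicle-treated cells and 100% = reference agonist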
# OPRM1-D1 inv cf: confirmation of human OPRM1-OPRD1 heterodimerization inverse agonists. shares compounds with MOR-DOR inv ag. cells expressing OPRM1/OPRD1 heterodimer, luminescence. inhibition, % at 9.3 µM. 580 compounds, 20% hits. AID 504900; in the data active means inhibition above about 32%;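 further: 0% = cells with DMSO and 100% = wells lacking cells with DMSO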
# HTR5A inv ctr2: HTR5A inverse agonism, opioid heterodimer counter-screen | shares compounds with MOR-DOR inv ag | HTR5A-expressing cells, luminescence | AID 504914 | 580 tested, under 10 active | inhibition, % at 9.3 µM; call rule not given here;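 further: 0% = cells with DMSO and 100% = no-cell wells with DMSO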
# * marks the source's active call; other numbers are inactive results; i = inactive; · = no result given. Rows were chosen to be rich in hits. Some 1.1% of all compounds tested hit in one or more screens of this group.
SMILES,Bfl-1 A1 inh,MOR-DOR inv ag,HTR5A ag ctr,HTR5A inv ctr,MOR-DOR ag,OPRM1-D1 inv cf,HTR5A inv ctr2
Cc1ccc2c(c1)C(=O)C(=O)N2CC(=O)OC(C)C,0,55*,-9,23,-10,10,-1
CCOc1ccc(C(=O)Nc2cccc(NC(=O)c3cccs3)c2)cc1[N+](=O)[O-],·,-2,-4,-7,0,·,·
Cc1ccc(N=C2C(=O)Nc3ccccc32)c(C)c1,1,54*,-3,13,-10,21,2
CCOc1ccc(CNC23CN4CN(CN(C4)C2)C3)cc1,0,16*,2,-5,-3,28,9
COC(=O)c1cccc(NC(=O)c2ccc[n+]([O-])c2)c1,1,11,6,-18,-2,·,·
CC(C)(C)c1ccc(NNC(=O)C2CCC2)cc1,0,34*,-3,2,-7,2,-17
CC(=O)N(/N=C1\Sc2ccccc2C1=O)c1ccccc1,·,34*,-6,28,-8,-58,-14
Cc1nn(CCC(=O)NNC(=S)Nc2ccc(F)cc2)c(C)c1Br,0,44*,-3,-27,-8,2,7
Cc1ccc(NC2(C#N)C(=O)Nc3ccccc32)cc1C (centres undefined),0,56*,-5,14,-12,-244,0
Clc1ccc(Nc2ccccc2)nn1,0,8,-3,-20,-1,·,·
O=C(NCCc1ccc2c(c1)OCCO2)c1cc(S(=O)(=O)N2CCCC2)ccc1Br,·,6,8,-23,-2,·,·
N#Cc1cccnc1Nc1ccc(Cl)cc1,0,9,8,-22,-2,·,·
O=C(COC(=O)c1cnccn1)c1ccc([N+](=O)[O-])cc1,-1,22,-2,-20,-4,·,·
Cc1ccc(C(=O)CNc2ccc(C)cc2C)cc1,1,26*,3,-6,-5,1,20
CC(=O)Nc1ccc(C(=O)OCC(=O)c2ccc(S(=O)(=O)N3CCCCC3)cc2)cc1,0,-18,-3,-8,3,·,·
O=C(Nc1ccc(Br)cc1)N1CCCCCCC1,0,33*,2,6,-6,-68,-18
O=C(C[N+]1(CC#Cc2ccccc2)CCOCC1)c1ccccc1,0,25,-2,10,-5,·,·
O=C(Nc1sc2c(c1C(=O)NCCO)CCCC2)c1ccco1,-1,6,6,-17,-1,·,·
Cc1ccc2[nH]c(O)c(N=Nc3ccccc3C)c2c1,1,32*,3,1,-5,4,4
CCSCc1nnc(SCC(=O)Nc2ccc(F)cc2)n1CC,0,0,4,15,0,·,·
CCOC(=O)c1ccc(CC(=O)c2oc3cc(O)ccc3c2C)o1,-1,34*,-1,-9,-6,28,-2
COc1ccc(OC)c(S(=O)(=O)N(C)CC(=O)N2CCCCC2)c1,1,14,1,13,-3,·,·
C=CCSc1cc(C)nc2c(-c3ccc(Cl)cc3)c(C)nn12,-2,28*,0,38,-5,-52,-2
O=C(Nc1ccon1)c1ccc(F)c(S(=O)(=O)N2CCCCC2)c1,2,12,4,-14,-2,·,·
Cc1ccc(OCCCN2C(=O)C(=O)c3cccc(C)c32)cc1,0,45*,-1,3,-8,12,5
SMILES,Bfl-1 A1 inh,MOR-DOR inv ag,HTR5A ag ctr,HTR5A inv ctr,MOR-DOR ag,OPRM1-D1 inv cf,HTR5A inv ctr2
O=C(COc1ccccc1)OCC(=O)c1ccc(S(=O)(=O)N2CCCCC2)cc1,0,80*,-2,6,-19,-27,-135
CN(C(=O)CSc1nncn1C)C1CCCN(Cc2ccccc2F)C1 (centres undefined),1,11,-1,5,-2,·,·
O=C(Nc1ccc(N2CCOCC2)c(Cl)c1)c1ccc(-n2cnnc2)cc1Cl,0,-10,5,14,2,·,·
C[C@H](CO)N1C[C@H](C)[C@@H](CN(C)S(=O)(=O)c2ccccc2)Oc2ccc(NC(=O)Nc3ccc4c(c3)OCO4)cc2C1=O,1,2,3,2,0,·,·
Cc1ccccc1C(=O)N1CCCC(N2CCN(Cc3ccc4c(c3)OCO4)CC2)C1 (centres undefined),0,0,-1,2,0,·,·
O=C(CCC(=O)OCC(=O)c1cccc([N+](=O)[O-])c1)Nc1cccc(Cl)c1Cl,0,69*,-6,30,-11,64*,24
Cc1cccc(CS(=O)(=O)c2cn(CC(=O)N3CCOCC3)c3ccccc23)c1,0,-3,12,-32,1,·,·
COc1cc(OC)cc(C(=O)NC(=S)Nc2nnn(C)n2)c1,0,41*,-1,1,-8,25,7
O=C(NNc1ccc(Cl)cc1)c1cccs1,0,49*,-2,-10,-10,-15,-7
CCOC(=O)C(=O)NNc1ccc(C)cc1,1,31*,1,-2,-6,-1,19
Cc1ccc(Cl)c2c1NC(=O)C2(O)CC(=O)c1ccccc1O (centres undefined),1,80*,-4,27,-15,75*,-9
Cc1nnc(NC(=O)c2ccc(S(=O)(=O)N(C)Cc3ccccc3)cc2)o1,-1,16,-4,8,-3,·,·
Cc1ccc(C(=O)COC(=O)CCC(=O)Nc2cccc(Cl)c2)cc1[N+](=O)[O-],-1,52*,-7,17,-12,32*,7
O=C(O)c1ccc2nc3c(nc2c1)-c1ccccc1C3=O,-7,42*,11,22,-9,46*,12
CSC1=NNC(c2ccc(C(C)(C)C)cc2)=NN1,0,2,7,5,0,·,·
O=C(Nc1ccc(O)c(-c2nc3ccccc3s2)c1)c1cccs1,-1,36*,-5,13,-6,4,3
CCNC(=S)NNc1nnc(-c2ccccc2)c(-c2ccccc2)n1,0,50*,2,17,-10,29,8
O=C(CSc1nccc(-c2cccs2)n1)Nc1ccc(Cl)cc1,-1,14,1,-38,-3,·,·
CC(C)NC(=O)CN1C(=O)C(=O)c2ccccc21,0,47*,-3,8,-9,-58,-163
CCOc1c([N+](=O)[O-])cc2c(C)c(C(=O)N3CCN(C)CC3)oc2c1OCC,0,-13,-1,5,3,·,·
Cc1ccc(C(=O)COC(=O)CNC(=O)c2ccc(Br)o2)cc1[N+](=O)[O-],1,54*,-5,23,-11,-64,5
CN(CC(=O)Nc1cccc(F)c1)C(=O)/C=C/c1ccc2ccccc2n1,0,-13,2,0,2,·,·
Cc1cccc2c1N(CCOc1ccc(C(C)(C)C)cc1)C(=O)C2=O,2,36*,-2,5,-6,-14,-110
Cc1ccc(S(=O)(=O)N2CCC(C(=O)Nc3ccc(S(=O)(=O)N4CCCC4)cc3)CC2)cc1C,2,-8,3,0,1,·,·
